Laboratory results taken from PubChem BioAssay (NCI).
Compounds without any hit were thinned out: in the full panel of roughly 83,000, 20% have a hit.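 Plates (96-well) were seeded with cells, treated with compound at one concentration, and incubated for 48 hours before percent growth was determined.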 The source made the active and inactive calls. How the source made its calls: active means growth percent below 10; inactive means the rest.

Tests used:
Assay in all cases: NCI-60 one-dose screen, 48 h (100 = growth as untreated, 0 = no growth, -100 = all killed)
Conditions in all cases: 10 µM unless noted
NCI-H23 lung = test system: NCI-H23 lung
NCI-H226 lung = test system: NCI-H226 lung
NCI-H322M lung = test system: NCI-H322M lung
HOP-62 NSCLC = test system: HOP-62 NSCLC
NCI-H460 lung = test system: NCI-H460 lung
NCI-H522 lung = test system: NCI-H522 lung
A549/ATCC NSCLC = test system: A549/ATCC NSCLC
786-0 renal = test system: 786-0 renal
COLO 205 colon = test system: COLO 205 colon
DU-145 prostate = test system: DU-145 prostate
K-562 leukemia = test system: K-562 leukemia
MALME-3M melanoma = test system: MALME-3M melanoma
MDA-MB-231 breast = test system: MDA-MB-231 breast
RXF 393 renal = test system: RXF 393 renal
SF-268 CNS = test system: SF-268 CNS
SF-295 CNS = test system: SF-295 CNS
SF-539 CNS = test system: SF-539 CNS
UACC-257 melanoma = test system: UACC-257 melanoma
M14 melanoma = test system: M14 melanoma

Measured: growth

O=C1/C=C/[C@@H](O)[C@@H]2C[C@@H](O)C[C@H]2/C=C/CCC[C@H]([C@@H](O)CO)O1
inactive: NCI-H23 lung 93% | NCI-H226 lung 106% | NCI-H322M lung 91.9% | HOP-62 NSCLC 108% | NCI-H460 lung 115% | NCI-H522 lung 92.8% | A549/ATCC NSCLC 96.1% | 786-0 renal 50.3% | COLO 205 colon 94.3% | DU-145 prostate 135% | K-562 leukemia 95.2% | MALME-3M melanoma 64.4% | MDA-MB-231 breast 91.6% | RXF 393 renal 24.9% | SF-268 CNS 60.8% | SF-295 CNS 87.7% | SF-539 CNS 74.3% | UACC-257 melanoma 69.3% | M14 melanoma 68.8%

CC(C)(c1ccccc1)c1cc(O)c(C(C)(C)c2ccccc2)cc1O
active: NCI-H522 lung -2.05% | MDA-MB-231 breast -1.39%
inactive: NCI-H23 lung 38% | NCI-H226 lung 43.2% | NCI-H322M lung 59.7% | HOP-62 NSCLC 63% | NCI-H460 lung 21.9% | A549/ATCC NSCLC 28.5% | 786-0 renal 30.5% | COLO 205 colon 17% | DU-145 prostate 63.3% | K-562 leukemia 13% | MALME-3M melanoma 48.5% | RXF 393 renal 63.4% | SF-268 CNS 38.7% | SF-295 CNS 25% | SF-539 CNS 50.4% | UACC-257 melanoma 11.3% | M14 melanoma 11.9%

Cc1c(C(=O)CCl)c(=O)n(-c2ccccc2)n1C
active: NCI-H522 lung -34.4%
inactive: NCI-H23 lung 72.7% | NCI-H226 lung 104% | NCI-H322M lung 101% | HOP-62 NSCLC 105% | NCI-H460 lung 81.2% | A549/ATCC NSCLC 83.5% | 786-0 renal 88.6% | COLO 205 colon 48.7% | DU-145 prostate 42.4% | K-562 leukemia 53% | MALME-3M melanoma 48.1% | MDA-MB-231 breast 97.7% | RXF 393 renal 38.7% | SF-268 CNS 84.5% | SF-295 CNS 87.3% | SF-539 CNS 71.7% | UACC-257 melanoma 52.1% | M14 melanoma 52.3%

CCN(CC)C(=O)O/N=C(/C)c1ccccc1
inactive: NCI-H23 lung 95.1% | NCI-H226 lung 114% | NCI-H322M lung 102% | HOP-62 NSCLC 110% | NCI-H460 lung 110% | NCI-H522 lung 92.1% | A549/ATCC NSCLC 96.1% | 786-0 renal 96.6% | COLO 205 colon 115% | DU-145 prostate 100% | K-562 leukemia 102% | MALME-3M melanoma 130% | MDA-MB-231 breast 91% | RXF 393 renal 102% | SF-268 CNS 104% | SF-295 CNS 105% | SF-539 CNS 88.1% | UACC-257 melanoma 105% | M14 melanoma 101%

c1ccc(CCn2cccc2)nc1
inactive: NCI-H23 lung 106% | NCI-H226 lung 107% | NCI-H322M lung 122% | HOP-62 NSCLC 98% | NCI-H460 lung 123% | NCI-H522 lung 106% | A549/ATCC NSCLC 109% | 786-0 renal 103% | COLO 205 colon 94.8% | DU-145 prostate 104% | K-562 leukemia 98.6% | MALME-3M melanoma 114% | MDA-MB-231 breast 94.9% | RXF 393 renal 116% | SF-268 CNS 96.5% | SF-295 CNS 114% | SF-539 CNS 106% | UACC-257 melanoma 108% | M14 melanoma 106%

COc1ccc2c(c1)sc1nc(-c3ccccc3)c(-c3cccc4ccccc34)n12
active: NCI-H460 lung 8.82% | NCI-H522 lung -11% | COLO 205 colon 6.28% | RXF 393 renal 7.5% | SF-295 CNS -38.7% | SF-539 CNS 0.248%
inactive: NCI-H23 lung 39.3% | NCI-H226 lung 68.2% | NCI-H322M lung 57.9% | HOP-62 NSCLC 64.4% | A549/ATCC NSCLC 24.2% | 786-0 renal 51.7% | DU-145 prostate 18.9% | K-562 leukemia 15% | MALME-3M melanoma 51.5% | MDA-MB-231 breast 39.7% | SF-268 CNS 50.8% | UACC-257 melanoma 68.4% | M14 melanoma 21%

O=C(C(=O)N1CCCC1)c1cn(CCCn2cc(C(=O)C(=O)N3CCCC3)c3cc(Br)ccc32)c2ccc(Br)cc12
inactive: NCI-H23 lung 80.3% | NCI-H226 lung 85.9% | NCI-H322M lung 82.3% | HOP-62 NSCLC 56.1% | NCI-H460 lung 53.4% | NCI-H522 lung 62% | A549/ATCC NSCLC 57.8% | 786-0 renal 71.4% | COLO 205 colon 106% | DU-145 prostate 62.3% | K-562 leukemia 81.9% | MALME-3M melanoma 58.1% | MDA-MB-231 breast 82.1% | RXF 393 renal 82.8% | SF-268 CNS 53.7% | SF-539 CNS 69.5% | UACC-257 melanoma 76.4% | M14 melanoma 89.2%
active: SF-295 CNS -22.4%

O=C(NNC(=O)c1cccc(Cl)c1)c1ccccc1
inactive: NCI-H23 lung 108% | NCI-H226 lung 96.2% | NCI-H322M lung 107% | HOP-62 NSCLC 109% | NCI-H460 lung 106% | NCI-H522 lung 111% | A549/ATCC NSCLC 97.6% | 786-0 renal 102% | COLO 205 colon 116% | DU-145 prostate 110% | K-562 leukemia 114% | MALME-3M melanoma 106% | MDA-MB-231 breast 113% | RXF 393 renal 109% | SF-268 CNS 108% | SF-295 CNS 106% | SF-539 CNS 107% | UACC-257 melanoma 110% | M14 melanoma 112%

COc1cc(OC)c2sc(-c3ccc(-n4cncc4-c4ccc(OC)c(N)c4)cc3)nc2c1
inactive: NCI-H23 lung 87.4% | NCI-H226 lung 94% | NCI-H322M lung 105% | HOP-62 NSCLC 117% | NCI-H460 lung 78% | NCI-H522 lung 79.9% | A549/ATCC NSCLC 62.7% | 786-0 renal 79.2% | COLO 205 colon 111% | DU-145 prostate 93.5% | K-562 leukemia 54.7% | MALME-3M melanoma 82.4% | MDA-MB-231 breast 75.5% | RXF 393 renal 75.4% | SF-268 CNS 87.3% | SF-295 CNS 69.4% | SF-539 CNS 84.1% | UACC-257 melanoma 94.3% | M14 melanoma 79.9%
